This passage reports growth inhibition, inhibition and outcome results from PubChem BioAssay.

Values without a mark were called inactive. For part of these data: Results with a measured potency or affinity are listed apart. Active and inactive are the calls of the source. Unless noted, the rule behind the calls is not given here.

The term inhibition denotes the relative decrease from the control value, in per cent.

Assay [1] is described as follows: antimalarial activity against Dd2 strain (AID 2302;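 active = growth inhibition above 50% at the single 2 µM test dose, taken to imply half-maximal potency below 2 µM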;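 note: 0% = DMSO untreated growth and 100% = chloroquine plus artemisinin killed control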). The following applies: P. falciparum Dd2 in RBCs, LDH growth readout, 72 h; at 2 µM; stronger effect = higher value.
Assay [2] in a line: HepG2 cytotoxicity, primary screen, cytotoxicity control for P. falciparum antimalarial project, cell-based, ATP luminescence (AID 2303;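 active = inhibition above 50%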;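 note: 0% = DMSO wells and 100% = digitonin-killed cells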). The following applies: HepG2 viability, 24-48 h, at 10 µM, stronger effect = higher value.
The target of assay [3] is L-lactate dehydrogenase (Plasmodium falciparum (isolate CDC / Honduras)) (UniProt Q27743). Briefly: PfLDH activity inhibition – cell lysate, 3D7 strain, counter-screen for P. falciparum growth inhibition project (AID 2304).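 Note: 0% = vehicle and 100% = reference inhibitor.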 The following applies: P. falciparum 3D7 crude extract, LDH APAD/NBT absorbance; at 2 µM; stronger effect = higher value. In general terms: Counterscreens check selectivity or assay interference.

A short description of assay [4]: inhibition of 3D7 malaria parasite growth – strain 3D7 (AID 2306).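 Note: 0% = DMSO wells and 100% = chloroquine plus artemisinin control wells.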 The following applies: P. falciparum 3D7 erythrocytic growth, LDH absorbance, 72 h; at 2 µM; stronger effect = higher value.
In assay [5] the target is Calcium-dependent protein kinase 1 (Plasmodium falciparum (isolate 3D7)) (UniProt P62344). Briefly: PfCDPK1 kinase inhibitors, biochemical, TCAMS library (AID 1159585; cut-off not given, nearly all actives have IC50 up to about 0.98 µM;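 note: inhibitors leave more ATP so luminescence rises with inhibition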). The conditions noted are these: recombinant PfCDPK1, Kinase-Glo ATP depletion luminescence. (In Kinase-Glo more light means more ATP remaining.)
Assay [6] concerns the target Plasmodium falciparum protein kinase 6 (PK6, PF3D7_1337100) (UniProt Q8IDW1). Briefly: PfPK6 kinase inhibitors, biochemical, TCAMS library (AID 1159586). The following applies: recombinant PfPK6, Kinase-Glo ATP depletion luminescence.
Assay [7] has as its target Protein kinase 7 (PK7), Plasmodium falciparum 3D7 (PF3D7_0213400) (UniProt Q7YTF7). Briefly: inhibition of Plasmodium PK7 catalytic activity – biochemical, TCAMS antimalarial set, Kinase-Glo luminescence (AID 1159587). The conditions noted are these: recombinant PfPK7, Kinase-Glo ATP depletion luminescence.
The target in assay [8] is Calcium-dependent protein kinase 4 (Plasmodium falciparum (isolate 3D7)) (UniProt Q8IBS5). Briefly: PfCDPK4 kinase inhibitors, biochemical, TCAMS library (AID 1159588; cut-off not given, nearly all actives have IC50 up to about 0.91 µM). The conditions noted are these: recombinant PfCDPK4, Kinase-Glo ATP depletion luminescence.
Sequence of Calcium-dependent protein kinase 4 (Plasmodium falciparum (isolate 3D7)) (Q8IBS5 whole entry, looked up): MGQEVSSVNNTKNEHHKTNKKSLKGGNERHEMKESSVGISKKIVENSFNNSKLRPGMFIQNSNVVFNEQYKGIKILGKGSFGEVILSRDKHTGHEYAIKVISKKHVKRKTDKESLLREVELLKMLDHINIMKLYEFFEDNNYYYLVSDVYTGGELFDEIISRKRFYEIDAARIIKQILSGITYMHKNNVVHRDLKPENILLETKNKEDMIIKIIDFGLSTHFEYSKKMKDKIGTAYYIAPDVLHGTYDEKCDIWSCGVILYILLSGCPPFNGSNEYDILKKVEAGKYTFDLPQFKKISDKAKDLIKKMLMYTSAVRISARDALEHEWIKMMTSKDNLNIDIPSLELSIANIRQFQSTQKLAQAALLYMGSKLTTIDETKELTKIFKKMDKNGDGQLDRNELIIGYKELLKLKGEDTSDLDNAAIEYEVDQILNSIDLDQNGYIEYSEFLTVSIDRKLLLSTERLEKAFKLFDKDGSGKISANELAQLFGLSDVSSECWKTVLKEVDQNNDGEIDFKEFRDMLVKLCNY

Sequence of Protein kinase 7 (PK7), Plasmodium falciparum 3D7 (PF3D7_0213400) (Q7YTF7 1-343): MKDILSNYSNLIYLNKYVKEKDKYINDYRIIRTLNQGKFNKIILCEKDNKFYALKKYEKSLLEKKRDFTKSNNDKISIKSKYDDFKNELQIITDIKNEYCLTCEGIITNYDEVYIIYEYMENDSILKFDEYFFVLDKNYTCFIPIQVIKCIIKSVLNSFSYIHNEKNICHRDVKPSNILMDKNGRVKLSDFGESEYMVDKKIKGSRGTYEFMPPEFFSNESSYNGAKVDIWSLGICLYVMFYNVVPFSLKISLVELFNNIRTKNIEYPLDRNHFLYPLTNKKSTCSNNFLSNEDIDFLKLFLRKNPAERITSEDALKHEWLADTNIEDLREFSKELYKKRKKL
Sequence of L-lactate dehydrogenase (Plasmodium falciparum (isolate CDC / Honduras)) (Q27743 whole entry, looked up): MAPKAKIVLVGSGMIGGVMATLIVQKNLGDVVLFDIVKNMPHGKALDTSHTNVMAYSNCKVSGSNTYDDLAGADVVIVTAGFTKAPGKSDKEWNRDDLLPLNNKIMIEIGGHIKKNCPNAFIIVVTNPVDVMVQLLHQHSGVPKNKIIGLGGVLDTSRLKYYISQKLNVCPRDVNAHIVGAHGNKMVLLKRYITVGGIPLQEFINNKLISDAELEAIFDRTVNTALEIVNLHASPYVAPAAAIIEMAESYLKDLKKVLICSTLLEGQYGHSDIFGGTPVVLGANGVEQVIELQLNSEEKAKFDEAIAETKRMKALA
Sequence of Calcium-dependent protein kinase 1 (Plasmodium falciparum (isolate 3D7)) (P62344 whole entry, looked up): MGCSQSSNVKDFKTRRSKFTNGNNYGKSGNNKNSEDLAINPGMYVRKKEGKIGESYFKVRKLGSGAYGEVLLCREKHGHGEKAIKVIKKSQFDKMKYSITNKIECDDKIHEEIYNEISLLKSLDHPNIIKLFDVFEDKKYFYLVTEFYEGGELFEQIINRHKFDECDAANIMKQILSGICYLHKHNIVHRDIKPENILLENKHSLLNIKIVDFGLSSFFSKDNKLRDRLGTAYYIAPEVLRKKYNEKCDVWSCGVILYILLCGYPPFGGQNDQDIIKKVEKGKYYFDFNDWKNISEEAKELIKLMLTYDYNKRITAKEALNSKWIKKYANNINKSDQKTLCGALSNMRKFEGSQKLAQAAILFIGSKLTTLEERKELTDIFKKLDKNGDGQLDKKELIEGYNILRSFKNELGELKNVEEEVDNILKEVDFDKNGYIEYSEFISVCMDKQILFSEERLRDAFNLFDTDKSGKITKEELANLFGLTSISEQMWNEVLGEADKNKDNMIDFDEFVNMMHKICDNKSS
Sequence of Plasmodium falciparum protein kinase 6 (PK6, PF3D7_1337100) (Q8IDW1 1-305): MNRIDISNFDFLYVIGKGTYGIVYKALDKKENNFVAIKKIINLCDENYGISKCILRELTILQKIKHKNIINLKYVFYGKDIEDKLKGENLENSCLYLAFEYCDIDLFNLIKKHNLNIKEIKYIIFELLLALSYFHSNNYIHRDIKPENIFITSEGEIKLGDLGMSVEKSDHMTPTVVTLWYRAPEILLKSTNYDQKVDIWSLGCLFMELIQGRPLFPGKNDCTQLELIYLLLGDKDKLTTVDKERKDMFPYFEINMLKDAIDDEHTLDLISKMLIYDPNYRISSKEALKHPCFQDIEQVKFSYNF

In the case of `Cc1ccc(Cl)cc1NC(=O)c1c(-c2ccccc2Cl)noc1C`, the growth inhibition in assay [1] was 37%; in assay [4], 88% (active). The figures for the inhibition in assay [2] and in assay [3] were 9% and -1%, respectively. Also, the outcome in assay [5], in assay [6], in assay [7] and in assay [8] was inactive.

Consider `CN(C)CCCOc1ccc(CN2CC[C@H](NC(=O)c3ccc(Cl)c(Cl)c3)C2)cc1Cl`, for which the growth inhibition in assay [1] was 35%; in assay [4], 100% (active). Besides, the figures for the inhibition in assay [2] and in assay [3] were 65% (active) and 1%, respectively. The outcome in assay [5], in assay [6], in assay [7] and in assay [8] was inactive.

As for `O=S(=O)(Nc1cccc(CCN2CCC(N3CCCCC3)CC2)c1)c1ccc2c(c1)OCCO2`, the growth inhibition in assay [1] was 5%; in assay [4], 91% (active). In addition, the results for the inhibition in assay [2] and in assay [3] were 8% and -1%, respectively. Moreover, the outcome in assay [5], in assay [6], in assay [7] and in assay [8] was inactive.

Regarding `Cc1ccc(/C=C/C(=O)NCCCCCN2CCCN(C(=O)Nc3ccc(Cl)c(Cl)c3)CC2)cc1`, the growth inhibition in assay [1] was 1%; in assay [4], 95% (active). Besides, the figures for the inhibition in assay [2] and in assay [3] were 24% and 2%, respectively. In addition, the result in assay [5], in assay [6], in assay [7] and in assay [8] was inactive.

`CC1(C)N=C(N)N=C(N)N1c1cc(Cl)c(Cl)c(Cl)c1`: the growth inhibition in assay [1] was 31%; in assay [4], 93% (active). Further, the values for the inhibition in assay [2] and in assay [3] were 68% (active) and -7%, respectively. Moreover, the result in assay [5], in assay [6], in assay [7] and in assay [8] was inactive.

With `CC(C)c1ccc(NC(=O)Nc2ccc(CCNCCCc3ccccc3)cc2)cc1`, the growth inhibition in assay [1] was 56% (active); in assay [4] it was 101% (active). For the same compound, the inhibition was 22% in assay [2] and 1% in assay [3]. Also, the result in assay [5], in assay [6], in assay [7] and in assay [8] was inactive.

Turning to `COc1cccc(-c2cccc(CNC3CCN(CC4Cn5c(=O)ccc6ccc(F)c4c65)CC3)c2)c1` (centres undefined), the figures for the growth inhibition in assay [1] and in assay [4] were 15% and 99% (active), respectively. In addition, the values for the inhibition in assay [2] and in assay [3] were 23% and 4%, respectively. Further, the result in assay [5], in assay [6], in assay [7] and in assay [8] was inactive.

For the compound `COc1cccc2c1CCN(CCN1CCC(CNC(=O)c3ccc(-c4ccc(C#N)cc4)cc3)CC1)C2`, the growth inhibition in assay [1] is 98% (active); in assay [4] it was 99% (active). Further, the inhibition in assay [2] is 57% (active); in assay [3] it was 6%. Besides, the result in assay [5], in assay [6], in assay [7] and in assay [8] was inactive.

With `CN(C)c1cccc2c1nc(-c1ccco1)n2CC1CCCN1` (centres undefined), the growth inhibition in assay [1] is 46%; in assay [4], 86% (active). Besides, the inhibition in assay [2] is -1%; in assay [3], 6%. The outcome in assay [5], in assay [6], in assay [7] and in assay [8] was inactive.

Take `CC(=O)Oc1c(C2C=CCCC2)c(OC(C)=O)c2ccccc2c1OC(C)=O` (centres undefined): the growth inhibition is 79% (active) in assay [1] and 95% (active) in assay [4]. The inhibition was 10% in assay [2] and 7% in assay [3]. The result in assay [5], in assay [6], in assay [7] and in assay [8] was inactive.

As for `C[C@@H](N=C(Nc1ccc(C#N)cc1O)Nc1ccccc1Cl)c1ccc(Br)cc1`, the figures for the growth inhibition in assay [1] and in assay [4] were 70% (active) and 98% (active), respectively. Also, the inhibition in assay [2] is 33%; in assay [3], 0%. Besides, the outcome in assay [5], in assay [6], in assay [7] and in assay [8] was inactive.

In the case of `Cc1ccc(NC(=O)NC2CCN(c3ccnc4ccccc34)C2)cc1` (centres undefined), the figures for the growth inhibition in assay [1] and in assay [4] were 48% and 99% (active), respectively. The inhibition was 7% in assay [2] and 0% in assay [3]. The outcome in assay [5], in assay [6], in assay [7] and in assay [8] was inactive.

`CCOC(=O)N/N=C/[C@H](CCc1ccccc1)NC(=O)[C@H](CC(C)C)NC(=O)c1cc2cccc(OC)c2o1`: the growth inhibition in assay [1] is 58% (active); in assay [4] it was 84% (active). The inhibition in assay [2] is 3%; in assay [3] it was 2%. The outcome in assay [5], in assay [6], in assay [7] and in assay [8] was inactive.

With `COc1ccc2nccc(N3CCC(CCNCc4ccc5c(n4)NC(=O)CS5)CC3)c2n1`, the growth inhibition is 75% (active) in assay [1] and 102% (active) in assay [4]. The inhibition in assay [2] was 32%; in assay [3], -1%. Also, the result in assay [5], in assay [6], in assay [7] and in assay [8] was inactive.

With `CC(C)Nc1cc(C(=O)N[C@@H](Cc2ccccc2)[C@H](O)CNC(C)(C)c2cccc(C(F)(F)F)c2)cc(N2CCCCS2(=O)=O)c1`, the growth inhibition in assay [1] and in assay [4] was 98% (active) each time. The figures for the inhibition in assay [2] and in assay [3] were 9% and 2%, respectively. The outcome in assay [5], in assay [6], in assay [7] and in assay [8] was inactive.

`O=C(Cc1ccc(F)cc1)NC1CCN(c2ccnc3cc(Cl)ccc23)C1` (centres undefined): the growth inhibition is 85% (active) in assay [1] and 99% (active) in assay [4]. Also, the inhibition in assay [2] is -1%; in assay [3], 1%. In addition, the result in assay [5], in assay [6], in assay [7] and in assay [8] was inactive.

Turning to `CC[C@H](C)CNC(=O)c1cncc(-c2cccc(CN3CCC(N4CCCC4)CC3)c2)c1`, the figures for the growth inhibition in assay [1] and in assay [4] were 5% and 97% (active), respectively. The inhibition in assay [2] is -1%; in assay [3], 6%. Also, the result in assay [5], in assay [6], in assay [7] and in assay [8] was inactive.

`CCCc1cc(N2CCC(c3ccccc3)(N3CCCCC3)CC2)nc(Nc2ccc(OC)cc2)n1`: the growth inhibition in assay [1] is 28%; in assay [4], 81% (active). Further, the inhibition was 13% in assay [2] and 1% in assay [3]. The result in assay [5], in assay [6], in assay [7] and in assay [8] was inactive.
